# According to PMC7862700, “An all-to-all approach to the identification of sequence-specific readers for epigenetic DNA modifications on cytosine”:
# Key:
# Experiment in all cases: DAPPL (digital affinity profiling via proximity ligation, sequencing); 10 mM Tris-HCl pH 7.5, 50 mM NaCl, 1 mM DTT, 4% glycerol, room temperature, 30 min; GST-TFs on glutathione beads, 16-mer random dsDNA library, 0.1% formaldehyde crosslink after washing; high values mean tight binding
# FLI1 = target: T1, FLI1 (Homo sapiens, UniProt Q01543 1-452); settings: protein: recombinant; tags: N-terminal GST; dsDNA, one strand shown
# T1 sequence: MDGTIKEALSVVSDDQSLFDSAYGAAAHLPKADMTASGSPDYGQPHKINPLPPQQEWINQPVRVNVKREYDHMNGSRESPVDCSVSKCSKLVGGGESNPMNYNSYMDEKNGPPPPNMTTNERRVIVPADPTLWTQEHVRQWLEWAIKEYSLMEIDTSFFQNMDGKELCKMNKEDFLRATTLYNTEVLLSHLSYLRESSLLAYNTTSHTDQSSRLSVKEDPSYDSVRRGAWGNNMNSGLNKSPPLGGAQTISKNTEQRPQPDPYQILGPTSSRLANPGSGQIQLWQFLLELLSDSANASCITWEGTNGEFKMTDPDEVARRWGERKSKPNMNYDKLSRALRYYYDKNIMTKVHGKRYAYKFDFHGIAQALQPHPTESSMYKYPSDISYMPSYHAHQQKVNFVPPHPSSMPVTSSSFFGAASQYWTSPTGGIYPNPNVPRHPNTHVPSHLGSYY
# Summary of the method: (§1)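 Pools were built from human transcription factors expressed in yeast as GST fusions, captured on glutathione beads and DNA-barcoded, along with a tag-only sample. Incubation with 200 nmole of a 16-mer random double-stranded DNA library lasted 30 min at room temperature in Tris/NaCl/DTT/glycerol buffer, and was followed by washing, 0.1% formaldehyde crosslinking, proximity ligation, PCR amplification and Illumina NextSeq500 sequencing. Binding signal is the quotient of each hexamer's read frequency for a factor and its frequency for the tag-only sample.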
# ELK1 = target: T2, ELK1 (Homo sapiens, UniProt P19419 1-428); settings: protein: recombinant; tags: N-terminal GST; dsDNA, one strand shown
# T2 sequence: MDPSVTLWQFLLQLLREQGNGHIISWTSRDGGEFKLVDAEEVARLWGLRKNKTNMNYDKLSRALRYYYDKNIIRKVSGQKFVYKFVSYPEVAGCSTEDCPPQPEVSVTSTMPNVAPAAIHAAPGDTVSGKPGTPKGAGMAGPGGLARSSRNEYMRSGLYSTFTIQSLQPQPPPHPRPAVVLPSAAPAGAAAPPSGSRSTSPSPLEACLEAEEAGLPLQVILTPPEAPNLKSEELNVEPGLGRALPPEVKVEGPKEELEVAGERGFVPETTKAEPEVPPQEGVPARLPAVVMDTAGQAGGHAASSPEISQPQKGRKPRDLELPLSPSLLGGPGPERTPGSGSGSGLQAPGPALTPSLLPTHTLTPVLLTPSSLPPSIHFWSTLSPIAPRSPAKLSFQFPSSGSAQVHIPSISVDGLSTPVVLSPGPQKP
# Summary of the method: as §1
# GABPA = target: T3, GABPA (Homo sapiens, UniProt Q06546 1-454); settings: protein: recombinant; tags: N-terminal GST; dsDNA, one strand shown
# T3 sequence: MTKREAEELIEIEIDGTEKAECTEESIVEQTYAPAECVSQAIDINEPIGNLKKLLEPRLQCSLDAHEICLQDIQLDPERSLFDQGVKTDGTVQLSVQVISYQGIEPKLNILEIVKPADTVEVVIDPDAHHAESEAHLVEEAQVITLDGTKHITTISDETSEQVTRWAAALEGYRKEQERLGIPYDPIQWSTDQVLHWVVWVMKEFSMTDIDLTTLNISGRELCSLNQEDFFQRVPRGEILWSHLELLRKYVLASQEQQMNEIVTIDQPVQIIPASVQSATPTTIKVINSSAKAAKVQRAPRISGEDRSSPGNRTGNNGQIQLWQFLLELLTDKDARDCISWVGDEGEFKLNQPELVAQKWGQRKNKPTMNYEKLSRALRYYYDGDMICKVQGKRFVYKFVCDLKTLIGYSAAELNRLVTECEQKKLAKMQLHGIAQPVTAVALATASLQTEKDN
# Summary of the method: as §1
# ERG = target: T4, ERG (Homo sapiens, UniProt P11308 1-479); settings: protein: recombinant; tags: N-terminal GST; dsDNA, one strand shown
# T4 sequence: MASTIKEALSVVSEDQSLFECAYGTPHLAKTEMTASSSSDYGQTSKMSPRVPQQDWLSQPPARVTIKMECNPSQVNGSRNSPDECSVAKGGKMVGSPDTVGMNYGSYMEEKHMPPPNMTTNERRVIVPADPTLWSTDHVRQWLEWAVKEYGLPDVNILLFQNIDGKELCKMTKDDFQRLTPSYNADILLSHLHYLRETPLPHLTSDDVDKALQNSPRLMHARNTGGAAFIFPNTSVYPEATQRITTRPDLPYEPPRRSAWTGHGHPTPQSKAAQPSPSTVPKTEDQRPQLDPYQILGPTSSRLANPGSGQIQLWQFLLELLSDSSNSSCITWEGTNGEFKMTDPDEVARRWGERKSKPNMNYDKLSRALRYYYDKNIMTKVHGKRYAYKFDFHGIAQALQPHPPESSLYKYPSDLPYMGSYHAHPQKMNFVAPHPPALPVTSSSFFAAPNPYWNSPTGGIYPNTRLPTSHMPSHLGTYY
# Summary of the method: as §1
# ELF1 = ELF1 (Homo sapiens, UniProt P32519 1-619); settings: protein: recombinant; tags: N-terminal GST; dsDNA, one strand shown
# Summary of the method: as §1
# EHF = target: T5, EHF (Homo sapiens, UniProt Q9NZC4 1-300); settings: protein: recombinant; tags: N-terminal GST; dsDNA, one strand shown
# T5 sequence: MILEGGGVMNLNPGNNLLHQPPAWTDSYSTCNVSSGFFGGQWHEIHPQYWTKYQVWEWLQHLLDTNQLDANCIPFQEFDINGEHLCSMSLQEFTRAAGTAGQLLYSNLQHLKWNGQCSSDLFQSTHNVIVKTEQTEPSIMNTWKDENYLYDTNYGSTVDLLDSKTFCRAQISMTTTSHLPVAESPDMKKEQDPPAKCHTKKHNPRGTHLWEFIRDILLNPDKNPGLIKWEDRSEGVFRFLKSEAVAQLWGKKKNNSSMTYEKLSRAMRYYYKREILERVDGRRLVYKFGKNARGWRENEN
# Summary of the method: as §1
# SPI1 = SPI1 (Homo sapiens, UniProt P17947 1-270); settings: protein: recombinant; tags: N-terminal GST; dsDNA, one strand shown
# Summary of the method: as §1
# SPIB = SPIB (Homo sapiens, UniProt Q01892 1-262); settings: protein: recombinant; tags: N-terminal GST; dsDNA, one strand shown
# Summary of the method: as §1
# ELK3 = target: T6, ELK3 (Homo sapiens, UniProt P41970 1-407); settings: protein: recombinant; tags: N-terminal GST; dsDNA, one strand shown
# T6 sequence: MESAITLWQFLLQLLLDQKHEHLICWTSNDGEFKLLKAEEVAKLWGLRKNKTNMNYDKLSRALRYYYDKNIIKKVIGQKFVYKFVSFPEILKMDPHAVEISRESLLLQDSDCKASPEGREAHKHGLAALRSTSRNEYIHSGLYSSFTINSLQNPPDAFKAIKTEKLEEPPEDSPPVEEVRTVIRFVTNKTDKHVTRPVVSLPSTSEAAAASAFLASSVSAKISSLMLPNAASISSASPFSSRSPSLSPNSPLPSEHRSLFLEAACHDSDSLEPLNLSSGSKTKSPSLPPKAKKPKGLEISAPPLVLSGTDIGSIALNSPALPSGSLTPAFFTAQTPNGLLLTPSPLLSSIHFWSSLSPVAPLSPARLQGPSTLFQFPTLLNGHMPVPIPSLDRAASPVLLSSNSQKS
# Summary of the method: as §1
# FEV = target: T7, FEV (Homo sapiens, UniProt Q99581 1-238); settings: protein: recombinant; tags: N-terminal GST; dsDNA, one strand shown
# T7 sequence: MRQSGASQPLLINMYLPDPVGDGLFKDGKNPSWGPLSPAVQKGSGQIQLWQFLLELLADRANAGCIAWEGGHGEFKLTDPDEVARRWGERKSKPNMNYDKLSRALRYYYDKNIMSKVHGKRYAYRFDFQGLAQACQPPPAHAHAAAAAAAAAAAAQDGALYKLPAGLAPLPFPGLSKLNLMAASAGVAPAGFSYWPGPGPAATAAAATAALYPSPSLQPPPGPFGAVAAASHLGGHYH
# Summary of the method: as §1
# ETV5 = ETV5 (Homo sapiens, UniProt P41161 1-510); settings: protein: recombinant; tags: N-terminal GST; dsDNA, one strand shown
# Summary of the method: as §1
# HSF1 = HSF1 (Homo sapiens, UniProt Q00613 1-529); settings: protein: recombinant; tags: N-terminal GST; chain copies: 3; dsDNA, one strand shown
# Summary of the method: as §1
# SPIC = target: T8, SPIC (Homo sapiens, UniProt Q8N5J4 1-248); settings: protein: recombinant; tags: N-terminal GST; dsDNA, one strand shown
# T8 sequence: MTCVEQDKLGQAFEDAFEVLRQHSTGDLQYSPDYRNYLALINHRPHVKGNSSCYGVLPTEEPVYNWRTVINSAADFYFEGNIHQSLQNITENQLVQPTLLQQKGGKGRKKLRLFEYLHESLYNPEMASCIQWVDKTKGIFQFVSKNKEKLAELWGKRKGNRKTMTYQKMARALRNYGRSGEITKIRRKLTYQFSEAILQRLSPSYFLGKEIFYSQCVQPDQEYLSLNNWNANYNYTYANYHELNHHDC
# Summary of the method: as §1
# ELF4 = ELF4 (Homo sapiens, UniProt Q99607 1-663); settings: protein: recombinant; tags: N-terminal GST; dsDNA, one strand shown
# Summary of the method: as §1
# ELK4 = target: T9, ELK4 (Homo sapiens, UniProt P28324-2 1-405); settings: protein: recombinant; tags: N-terminal GST; dsDNA, one strand shown
# T9 sequence: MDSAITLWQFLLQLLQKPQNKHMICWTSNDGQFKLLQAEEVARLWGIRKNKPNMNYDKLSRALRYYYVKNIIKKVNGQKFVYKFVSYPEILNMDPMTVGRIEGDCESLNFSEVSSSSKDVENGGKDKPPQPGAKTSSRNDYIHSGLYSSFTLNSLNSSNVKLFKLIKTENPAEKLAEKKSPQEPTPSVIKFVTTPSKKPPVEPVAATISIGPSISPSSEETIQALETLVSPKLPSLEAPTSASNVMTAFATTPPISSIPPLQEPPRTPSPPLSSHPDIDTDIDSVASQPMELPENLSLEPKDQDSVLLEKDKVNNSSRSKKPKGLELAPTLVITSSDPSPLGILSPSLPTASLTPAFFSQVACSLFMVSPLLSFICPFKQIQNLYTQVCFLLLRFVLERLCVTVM
# Summary of the method: as §1
# ETV2 = target: T10, ETV2 (Homo sapiens, UniProt O00321 1-342); settings: protein: recombinant; tags: N-terminal GST; dsDNA, one strand shown
# T10 sequence: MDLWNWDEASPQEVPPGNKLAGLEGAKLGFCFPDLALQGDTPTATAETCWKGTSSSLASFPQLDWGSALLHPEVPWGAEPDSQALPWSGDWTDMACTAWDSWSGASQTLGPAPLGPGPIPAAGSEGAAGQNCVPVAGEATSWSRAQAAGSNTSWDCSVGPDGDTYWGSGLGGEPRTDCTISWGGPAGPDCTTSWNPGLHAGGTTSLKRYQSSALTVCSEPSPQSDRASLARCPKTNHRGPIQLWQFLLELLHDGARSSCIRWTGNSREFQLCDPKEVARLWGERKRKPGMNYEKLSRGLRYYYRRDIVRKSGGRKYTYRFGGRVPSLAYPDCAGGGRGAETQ
# Summary of the method: as §1
# ELF3 = target: T11, ELF3 (Homo sapiens, UniProt P78545 1-371); settings: protein: recombinant; tags: N-terminal GST; dsDNA, one strand shown
# T11 sequence: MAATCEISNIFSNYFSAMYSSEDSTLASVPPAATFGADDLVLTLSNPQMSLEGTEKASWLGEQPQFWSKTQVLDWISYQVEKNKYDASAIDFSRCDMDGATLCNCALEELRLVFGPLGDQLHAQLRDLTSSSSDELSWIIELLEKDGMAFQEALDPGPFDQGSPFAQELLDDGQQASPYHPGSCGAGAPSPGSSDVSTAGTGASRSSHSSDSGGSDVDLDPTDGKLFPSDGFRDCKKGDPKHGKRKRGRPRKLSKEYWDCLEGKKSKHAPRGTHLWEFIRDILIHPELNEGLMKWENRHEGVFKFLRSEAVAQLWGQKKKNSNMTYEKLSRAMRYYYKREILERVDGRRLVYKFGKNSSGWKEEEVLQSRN
# Summary of the method: as §1
# CRX = CRX (Homo sapiens, UniProt O43186 1-299); settings: protein: recombinant; tags: N-terminal GST; dsDNA, one strand shown
# Summary of the method: as §1
# ETV1 = ETV1 (Homo sapiens, UniProt P50549 1-477); settings: protein: recombinant; tags: N-terminal GST; dsDNA, one strand shown
# Summary of the method: as §1
# Sequence of ELF4 (Q99607 whole entry): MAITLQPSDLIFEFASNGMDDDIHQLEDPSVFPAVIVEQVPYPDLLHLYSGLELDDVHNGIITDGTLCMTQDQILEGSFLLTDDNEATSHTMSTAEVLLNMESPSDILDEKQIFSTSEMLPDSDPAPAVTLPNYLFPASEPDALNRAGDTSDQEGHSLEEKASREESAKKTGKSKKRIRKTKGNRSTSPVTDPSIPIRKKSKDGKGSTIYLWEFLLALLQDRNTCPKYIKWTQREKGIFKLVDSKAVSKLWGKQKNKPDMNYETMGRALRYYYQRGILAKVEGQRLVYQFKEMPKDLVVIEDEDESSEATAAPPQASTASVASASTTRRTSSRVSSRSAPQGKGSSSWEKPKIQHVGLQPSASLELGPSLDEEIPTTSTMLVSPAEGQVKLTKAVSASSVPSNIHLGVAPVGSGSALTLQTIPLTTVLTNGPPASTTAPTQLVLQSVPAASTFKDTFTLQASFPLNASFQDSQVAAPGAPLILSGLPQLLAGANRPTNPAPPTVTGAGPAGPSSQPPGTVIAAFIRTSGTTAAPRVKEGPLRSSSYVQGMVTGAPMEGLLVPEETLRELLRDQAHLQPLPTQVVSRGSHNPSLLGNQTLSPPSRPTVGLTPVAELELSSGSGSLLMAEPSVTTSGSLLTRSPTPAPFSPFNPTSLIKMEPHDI
# Sequence of SPIB (Q01892 whole entry): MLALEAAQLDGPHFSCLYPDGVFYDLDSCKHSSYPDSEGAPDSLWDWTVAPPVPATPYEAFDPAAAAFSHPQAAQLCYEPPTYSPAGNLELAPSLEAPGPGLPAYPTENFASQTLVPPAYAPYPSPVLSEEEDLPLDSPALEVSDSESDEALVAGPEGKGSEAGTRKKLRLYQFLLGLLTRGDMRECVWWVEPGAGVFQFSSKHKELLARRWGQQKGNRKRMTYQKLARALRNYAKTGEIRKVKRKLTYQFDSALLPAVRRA
# Sequence of ELF1 (P32519 whole entry): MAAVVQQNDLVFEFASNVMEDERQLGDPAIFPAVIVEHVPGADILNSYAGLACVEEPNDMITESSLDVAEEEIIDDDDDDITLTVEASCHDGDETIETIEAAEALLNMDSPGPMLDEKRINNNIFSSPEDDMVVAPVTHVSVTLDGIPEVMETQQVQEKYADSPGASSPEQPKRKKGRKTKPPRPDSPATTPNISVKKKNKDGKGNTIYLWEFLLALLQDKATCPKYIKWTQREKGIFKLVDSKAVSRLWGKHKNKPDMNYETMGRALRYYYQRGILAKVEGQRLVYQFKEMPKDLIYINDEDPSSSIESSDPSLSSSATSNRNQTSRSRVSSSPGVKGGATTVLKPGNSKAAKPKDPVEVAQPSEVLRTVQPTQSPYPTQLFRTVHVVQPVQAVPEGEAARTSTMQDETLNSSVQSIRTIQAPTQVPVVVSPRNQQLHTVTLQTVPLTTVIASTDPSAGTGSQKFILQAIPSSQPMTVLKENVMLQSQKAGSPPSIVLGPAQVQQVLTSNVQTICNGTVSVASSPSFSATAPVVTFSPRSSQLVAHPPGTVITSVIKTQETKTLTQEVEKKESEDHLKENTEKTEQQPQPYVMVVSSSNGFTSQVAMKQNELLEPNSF
# Sequence of ETV1 (P50549 whole entry): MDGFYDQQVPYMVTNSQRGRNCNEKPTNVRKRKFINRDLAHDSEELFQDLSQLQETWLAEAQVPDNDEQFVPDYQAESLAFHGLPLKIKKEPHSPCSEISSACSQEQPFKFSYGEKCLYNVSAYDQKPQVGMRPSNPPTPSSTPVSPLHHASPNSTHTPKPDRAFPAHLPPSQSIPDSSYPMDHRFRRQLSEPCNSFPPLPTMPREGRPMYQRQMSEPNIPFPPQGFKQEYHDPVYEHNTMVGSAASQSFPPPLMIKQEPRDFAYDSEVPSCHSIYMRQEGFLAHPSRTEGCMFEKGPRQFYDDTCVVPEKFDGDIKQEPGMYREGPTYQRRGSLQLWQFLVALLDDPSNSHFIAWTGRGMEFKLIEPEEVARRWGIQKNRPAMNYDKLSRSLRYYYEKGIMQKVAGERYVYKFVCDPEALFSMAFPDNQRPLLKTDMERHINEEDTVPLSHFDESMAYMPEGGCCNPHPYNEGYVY
# Sequence of CRX (O43186 whole entry): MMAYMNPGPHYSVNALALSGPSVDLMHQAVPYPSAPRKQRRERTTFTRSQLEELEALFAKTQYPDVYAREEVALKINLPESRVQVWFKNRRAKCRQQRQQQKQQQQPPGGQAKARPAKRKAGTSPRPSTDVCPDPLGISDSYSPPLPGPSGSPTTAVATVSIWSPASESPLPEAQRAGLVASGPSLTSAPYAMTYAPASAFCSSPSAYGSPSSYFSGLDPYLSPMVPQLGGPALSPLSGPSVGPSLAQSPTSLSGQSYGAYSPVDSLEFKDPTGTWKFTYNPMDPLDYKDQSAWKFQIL
# Sequence of ETV5 (P41161 whole entry): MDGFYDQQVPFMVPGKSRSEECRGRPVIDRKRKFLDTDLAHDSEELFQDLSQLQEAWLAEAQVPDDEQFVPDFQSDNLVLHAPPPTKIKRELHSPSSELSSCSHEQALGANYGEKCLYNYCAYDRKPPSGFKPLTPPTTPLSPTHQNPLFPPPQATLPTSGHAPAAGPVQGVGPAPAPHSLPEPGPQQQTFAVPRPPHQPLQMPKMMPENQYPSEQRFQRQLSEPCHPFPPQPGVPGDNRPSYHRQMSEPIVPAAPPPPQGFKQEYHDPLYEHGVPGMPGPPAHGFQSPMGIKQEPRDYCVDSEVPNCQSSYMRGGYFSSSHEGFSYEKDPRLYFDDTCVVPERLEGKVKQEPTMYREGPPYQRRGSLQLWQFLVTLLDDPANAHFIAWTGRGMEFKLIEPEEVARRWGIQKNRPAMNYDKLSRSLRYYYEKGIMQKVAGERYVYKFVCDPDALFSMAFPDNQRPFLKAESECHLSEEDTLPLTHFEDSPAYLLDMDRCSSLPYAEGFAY
# Sequence of HSF1 (Q00613 whole entry): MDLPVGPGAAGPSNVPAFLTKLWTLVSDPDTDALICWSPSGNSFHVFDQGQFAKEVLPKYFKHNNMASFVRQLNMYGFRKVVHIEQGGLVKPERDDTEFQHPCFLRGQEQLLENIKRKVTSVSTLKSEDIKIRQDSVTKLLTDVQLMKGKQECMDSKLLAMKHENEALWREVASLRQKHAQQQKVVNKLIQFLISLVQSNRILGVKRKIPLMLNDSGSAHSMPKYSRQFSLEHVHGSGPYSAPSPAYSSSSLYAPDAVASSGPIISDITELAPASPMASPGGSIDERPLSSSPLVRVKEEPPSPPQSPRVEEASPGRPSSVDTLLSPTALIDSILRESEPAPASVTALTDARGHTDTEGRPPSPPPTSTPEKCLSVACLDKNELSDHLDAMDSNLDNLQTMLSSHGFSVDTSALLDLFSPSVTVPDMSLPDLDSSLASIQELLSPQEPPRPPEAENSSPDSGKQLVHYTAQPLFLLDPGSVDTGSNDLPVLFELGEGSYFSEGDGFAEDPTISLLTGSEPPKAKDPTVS
sequence,measurement,setting,value
TAGTCC,binding signal,FLI1,"1.09 fold enrichment (6-mer frequency, TF over GST control)"
same,binding signal,ELK1,"1.05 fold enrichment (6-mer frequency, TF over GST control)"
same,binding signal,GABPA,"1.12 fold enrichment (6-mer frequency, TF over GST control)"
same,binding signal,ERG,"1.08 fold enrichment (6-mer frequency, TF over GST control)"
same,binding signal,ELF1,"1.15 fold enrichment (6-mer frequency, TF over GST control)"
same,binding signal,EHF,"1.05 fold enrichment (6-mer frequency, TF over GST control)"
same,binding signal,SPI1,"1.07 fold enrichment (6-mer frequency, TF over GST control)"
same,binding signal,SPIB,"1.06 fold enrichment (6-mer frequency, TF over GST control)"
same,binding signal,ELK3,"1.07 fold enrichment (6-mer frequency, TF over GST control)"
same,binding signal,FEV,"1.07 fold enrichment (6-mer frequency, TF over GST control)"
same,binding signal,ETV5,"1.14 fold enrichment (6-mer frequency, TF over GST control)"
same,binding signal,HSF1,"1.21 fold enrichment (6-mer frequency, TF over GST control)"
same,binding signal,SPIC,"1.16 fold enrichment (6-mer frequency, TF over GST control)"
same,binding signal,ELF4,"1.07 fold enrichment (6-mer frequency, TF over GST control)"
same,binding signal,ELK4,"1.12 fold enrichment (6-mer frequency, TF over GST control)"
same,binding signal,ETV2,"1.21 fold enrichment (6-mer frequency, TF over GST control)"
same,binding signal,ELF3,"1.13 fold enrichment (6-mer frequency, TF over GST control)"
same,binding signal,CRX,"1.38 fold enrichment (6-mer frequency, TF over GST control)"
same,binding signal,ETV1,"1.1 fold enrichment (6-mer frequency, TF over GST control)"
